Rows were chosen to be rich in hits. Some 2.7% of all compounds tested hit in one or more screens of this group.
Nrf2 ARE act – Nrf2 pathway activation | 0.31% of 410,000 active | AREc32 ARE-luciferase reporter (MCF7-derived line), luminescence, 24 h | AID 624171 | Potency, µM (highest dose often 46.1 µM), without a hit: at the top dose activation, usual class: activators; also: potency is read from the fitted curve at half-maximal effect; % of control where 0% means no effect; nearly all actives have a fitted effect of over 65% in size
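For detection, Steady-Glo was added and plates sat 30 min at RT; before that, AREc32_Fluc cells grown overnight in OPTI-MEM/5% FBS had been treated with 23 nL compound for 24 hr at 37 deg C.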
LDHA block – LDHA (human) enzyme inhibition. activity change, % (values are at about 110 or 230 µM). purified LDHA, NADH/diaphorase-resazurin fluorescence; stronger effect = lower value. 0.15% of 480,000 active. AID 1347041; in the data active = activity change below about -30%; inconclusive = mostly about -25% to -30%;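 also: plate controls were DMSO wells for no effect and wells without enzyme for full effect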
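LDH5 2 nM; NADH 0.06 mM, pyruvate 0.2 mM; 200 mM Tris pH 7.4, EDTA, Tween-20; 5 min RT. Detection: diaphorase 0.133 mg/mL + resazurin 37 µM, fluorescence ex540/em590 at 0 and 20 min; normalized to enzyme-free and DMSO wells.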
A549 tox – counter-screen for Nrf2 inhibitors: cytotoxicity in A549 cells; 0.16% of 390,000 active; Potency, µM (top dose mostly 46 µM), without a hit: at the top dose activity change, negative = cytotoxicity, most hits filed as inhibitors; AID 504648; A549 ARE-Fluc cells, CellTiter-Fluor viability, 18-24 h; also: potency is read from the fitted curve at half-maximal effect; % is scaled to controls: 0 for no effect and ±100 for the full control effect
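A549 ARE-Fluc cells in 5% FBS OPTI-MEM, 5000 cells/well, rested 2 h then exposed to compounds in concentration-response for 18-24 h at 37 °C. Viability by CellTiter-Fluor fluorescence (Ex 405/Em 525) after 30 min; luciferase luminescence (BugLite, 15 min, RT) read afterwards.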
ERG Ets-DNA blk – ERG Ets/DNA interaction inhibition | P11308 | fluorescence polarization, His-ERG Ets domain / labelled DNA | Potency, µM (top dose mostly 76.9 µM), for the others: at the top dose FP activity, negative = inhibition, hits mostly inhibitors | 0.028% of 370,000 active | AID 624246; active = well fitted inhibition curve with a large enough effect in the polarisation, with a control signal flat; inconclusive = small, poorly fitted or top-dose-only effect, or effect the other way, or a change in a side signal; inactive = no such curve, though single readings can be large or run the other way; the % refers to the polarisation;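 also: polarization taken with two DNA probes labelled with fluorescein and Texas red; potency is read from the fitted curve at half-maximal effect; % of control where 0% means no effect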
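His-tagged ERG Ets domain (1 uM in the protein solution; 300mM KCl, 50mM Tris-HCl, 1mM EDTA, 1mM DTT, pH 7.5) received compound, then a probe mix of 5 nM fluorescein-DNA and 100nM Texas-615-DNA. Fluorescence polarization was read for both dyes.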
Nrf2 block – inhibitors of Nrf2 signaling; AID 504444; A549 ARE-Fluc reporter, luciferase luminescence, 18-24 h; Potency, µM (top dose mostly 46 µM), inactives show at the top dose activity change, negative = inhibition, hits mostly inhibitors; 2.1% of 360,000 active; also: potency is read from the fitted curve at half-maximal effect; % is scaled to controls: 0 for no effect and ±100 for the full control effect; nearly all actives have a fitted effect of over 60% in size
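A549 ARE_Fluc cells (5000/well, 5% FBS OPTI-MEM) pre-incubated 2 h, then treated with compounds 18-24 h at 37C/5% CO2 in concentration-response. CellTiter-Fluor viability read first; BugLite luciferase luminescence after 15 min at room temperature gives Nrf2 activity.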
12-LOX inh – ALOX12 (human) lipoxygenase inhibition; P18054; purified 12hLO, xylenol orange hydroperoxide absorbance; Potency, µM (series often up to 108 µM), without a hit: at the highest dose activity change, negative = inhibition, actives largely listed as inhibitors; 1.1% of 580,000 active; also: potency is read from the fitted curve at half-maximal effect; % is scaled to controls: 0 for no effect and ±100 for the full control effect
Target sequence (P18054 whole entry, looked up): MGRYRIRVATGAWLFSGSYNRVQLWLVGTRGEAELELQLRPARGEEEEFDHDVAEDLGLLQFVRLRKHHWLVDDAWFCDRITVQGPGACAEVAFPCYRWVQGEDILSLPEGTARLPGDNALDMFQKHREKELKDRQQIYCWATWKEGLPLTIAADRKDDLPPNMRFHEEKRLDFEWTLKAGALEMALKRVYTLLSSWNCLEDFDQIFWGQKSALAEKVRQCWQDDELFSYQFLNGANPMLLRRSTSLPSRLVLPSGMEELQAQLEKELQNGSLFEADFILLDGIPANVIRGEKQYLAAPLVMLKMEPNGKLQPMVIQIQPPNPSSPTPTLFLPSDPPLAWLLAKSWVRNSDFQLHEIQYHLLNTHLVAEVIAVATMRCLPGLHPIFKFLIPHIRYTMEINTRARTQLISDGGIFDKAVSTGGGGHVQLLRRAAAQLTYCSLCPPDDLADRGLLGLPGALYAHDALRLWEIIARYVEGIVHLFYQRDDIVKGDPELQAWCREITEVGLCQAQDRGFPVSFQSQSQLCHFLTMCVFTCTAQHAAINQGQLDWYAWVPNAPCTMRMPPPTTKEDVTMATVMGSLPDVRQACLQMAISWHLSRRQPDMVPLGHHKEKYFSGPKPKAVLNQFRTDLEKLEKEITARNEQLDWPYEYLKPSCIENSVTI
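Purified human 12hLO at 150 nM in 25 mM Hepes, 0.01% Triton X-100, pH 7.0, preincubated 15 min at room temperature with compound. Reaction started with 40 uM arachidonic acid, 30 min at room temperature. Hydroperoxide measured by Fe-xylenol orange, 573/405 nm absorbance ratio.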
* = called active by the depositor; ? = inconclusive; · = not tested or not shown; [ ] = remark or other dose. Unless noted, calls follow the shape of the dose curve; as a rule, active = well fitted curve in the direction sought with a large enough effect; inconclusive = small, poorly fitted or top-dose-only effect, or another doubt; inactive = no such curve, though single readings can be large; an effect the other way counts as inactive or inconclusive.

SMILES | Nrf2 ARE act | LDHA block | A549 tox | ERG Ets-DNA blk | Nrf2 block | 12-LOX inh
CC(=O)NC1(C)CCN(Cc2cccc(-c3ccccc3)c2)C1 (stereo not drawn) | · | · | · | · | · | -17.0%[176 µM]
COc1ccc(OC)c(-c2csc(NC(=O)Cn3[nH]c(=O)c4ccccc4c3=O)n2)c1 | 2.5% | -1.3 | -16.6% | 4.2% | 10.3µM* | 0.0%
O=c1c(Cl)c(N2CCCCC2)cnn1-c1nc2ccccc2[nH]1 | -1.6% | -1.1 | -1.4% | 0.4% | 16.4µM* | -7.8%
Cc1ccc(-c2csc(NC(=O)c3ccc(-c4ccccc4)cc3)n2)o1 | 4.8% | -16.8 | -12.6% | 8.0% | 2.91µM* | ·
O=C(OCc1ccccc1)c1ccc(C(=O)c2ccccc2)cc1 | · | -5.6 | · | · | · | ?
c1ccc(-c2nc(N3CCN(c4ccccc4)CC3)nc(-n3ccnc3)n2)cc1 | -0.1% | -5.9 | -24.2% | -2.8% | 4.61µM* | 0.0%
COC(=O)N1CCN(c2ccc(OC)cc2)CC1 | -0.7% | 4.4 | -18.5% | 8.1% | 12.4% | 13.9%
CCCCCNC(=O)CCc1c(C)nc2nc(N)nn2c1C | · | 11.5 | · | · | · | 9.1%
COc1ccc2c(CN(C)CCOc3cccc(Cl)c3)cc(=O)oc2c1 | · | -3.3 | · | · | · | ?
CCN1CCN(CCOc2ccc3c(=O)c(-c4ccc(Cl)cc4)coc3c2)CC1 | · | 1.5 | · | · | · | 17.8µM*
C=C1C(=O)C=C2CN(C(=O)c3ccccc3)[C@@](Cc3ccc(F)cc3)(C(=O)OC)[C@@H]12 | -2.9% | -9.6 | 10.3µM* | 4.6% | 13µM* | ·
O=C(NCCCc1ccccn1)c1ccc2nc(-c3ccc(F)cc3)cn2c1 | · | · | · | · | · | 11.0%
CCc1cccc(C)c1NC(=O)CCc1ncc(-c2ccc(F)cc2F)o1 | · | 19.3 | · | · | · | ?
Cc1cccc(NC(=O)Nc2nnc(N3CCCCC3C)s2)c1C (stereo not drawn) | -1.3% | -7.5 | -1.8% | -5.9% | 14.4% | 16.7%
O=C(Nc1ccc(S(=O)(=O)N2CCCCC2)cc1)c1ccc(Cl)nc1 | 0.4% | -7.7 | -11.6% | 2.6% | 18.4µM* | 2.0%
COc1cc(/C=N/O)cc(Br)c1OC(C)=O | · | -21.2 | · | · | · | -27.7%
COc1ccc(S(=O)(=O)N2CCOCC2)cc1NC(=O)Cc1c(Cl)cccc1Cl | 0.1%[9.22 µM] | 1.4 | 9.2% | 7.3% | -1.7% | -0.2%
O=C(NCc1ccco1)c1ccc(Cl)c(S(=O)(=O)N2CCc3ccccc32)c1 | 3.2% | -7.1 | 2.4% | 13.2% | 23.1µM* | -14.7%
CCNCc1ccc(OCc2cccs2)c(OC)c1 | · | 3.3 | · | · | · | 2.1%
COc1ccccc1/C=C/C=C(/C#N)C(=O)Nc1ccccc1C(=O)O | · | 8.7 | · | · | · | 7.08µM*
O=C(c1ccc(CSc2nc3ccncc3[nH]2)cc1)N1CCCCCC1 | -0.4% | -1.3 | -1.0% | 12.5% | -1.8% | -11.8%
OC1(c2cccc(C(F)(F)F)c2)CCN(c2ncnc3c2[nH]c2ccc(F)cc23)CC1 | -3.4% | -2.7 | 20.6µM* | 2.2% | 11.6µM* | 0.0%
O=C1C=C(c2ccccc2)CC(c2cccs2)C1n1cnc([N+](=O)[O-])c1 (stereo not drawn) | 6.8% | 8.1 | -0.7% | 4.6% | · | ?
CCC(Sc1nc(C)cc(=O)[nH]1)C(=O)Nc1sc2c(c1C#N)CCCC2 (stereo not drawn) | 2.3% | 0.9 | 1.2% | · | 0.1% | -26.8%
COC(=O)c1ccc(COC(=O)Cc2coc3cc(C)ccc23)cc1 | · | 4.3 | · | · | · | -7.4%
CCOc1ccccc1NC(=O)C(NCCc1ccc(OC)cc1)c1ccccc1 (stereo not drawn) | 4.4% | 0.1 | 14.4% | 2.1% | -1.9% | 0.0%
CC(C)Nc1ncnc2c1cnn2Cc1ccccc1Cl | -0.2% | 1.2 | 2.3% | 5.5% | 13µM* | ?
COc1ccc2oc(=O)c(-c3nc(-c4ccccn4)no3)cc2c1 | · | 9.4 | · | · | · | -3.2%
O=C(Nc1ccccc1)c1cccc(NC(=O)c2ccco2)c1 | 20.1% | -1.6 | -6.7% | 12.7% | ? | 0.7%
